Assays:
Experiment in all cases: DAPPL (digital affinity profiling via proximity ligation, sequencing); 10 mM Tris-HCl pH 7.5, 50 mM NaCl, 1 mM DTT, 4% glycerol, room temperature, 30 min; GST-TFs on glutathione beads, 16-mer random dsDNA library, 0.1% formaldehyde crosslink after washing; high values mean tight binding
Details in all cases: protein: recombinant; tags: N-terminal GST; dsDNA, one strand shown
FLI1 = target: T1, FLI1 (Homo sapiens, UniProt Q01543 1-452)
T1 sequence: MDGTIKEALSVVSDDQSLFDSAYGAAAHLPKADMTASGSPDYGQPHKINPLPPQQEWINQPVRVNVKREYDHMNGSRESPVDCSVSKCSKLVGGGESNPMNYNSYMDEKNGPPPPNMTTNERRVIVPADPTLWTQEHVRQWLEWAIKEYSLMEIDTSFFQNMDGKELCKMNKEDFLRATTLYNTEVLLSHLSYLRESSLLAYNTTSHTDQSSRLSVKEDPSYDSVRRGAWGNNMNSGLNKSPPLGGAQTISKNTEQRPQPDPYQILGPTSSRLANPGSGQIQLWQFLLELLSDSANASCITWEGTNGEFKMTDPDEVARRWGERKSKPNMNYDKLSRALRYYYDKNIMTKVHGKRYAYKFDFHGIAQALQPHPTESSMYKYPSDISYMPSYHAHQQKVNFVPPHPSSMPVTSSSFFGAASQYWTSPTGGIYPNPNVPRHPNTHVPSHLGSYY
In short: (§1)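 Sequencing on an Illumina NextSeq500 followed washing, crosslinking with 0.1% formaldehyde, proximity ligation (BsaI/T4 ligase, 1 h, 37 °C) and PCR amplification of pools that had been incubated for 30 min at room temperature with 200 nmole of a random double-stranded 16-mer DNA library in Tris/NaCl/DTT/glycerol buffer. Each pool held DNA-barcoded human transcription factors, expressed in yeast as GST fusions and captured on glutathione beads, plus a tag-only sample. Binding signal is a hexamer's read frequency for a factor divided by its frequency in the tag-only sample.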

ELK1 = target: T2, ELK1 (Homo sapiens, UniProt P19419 1-428)
T2 sequence: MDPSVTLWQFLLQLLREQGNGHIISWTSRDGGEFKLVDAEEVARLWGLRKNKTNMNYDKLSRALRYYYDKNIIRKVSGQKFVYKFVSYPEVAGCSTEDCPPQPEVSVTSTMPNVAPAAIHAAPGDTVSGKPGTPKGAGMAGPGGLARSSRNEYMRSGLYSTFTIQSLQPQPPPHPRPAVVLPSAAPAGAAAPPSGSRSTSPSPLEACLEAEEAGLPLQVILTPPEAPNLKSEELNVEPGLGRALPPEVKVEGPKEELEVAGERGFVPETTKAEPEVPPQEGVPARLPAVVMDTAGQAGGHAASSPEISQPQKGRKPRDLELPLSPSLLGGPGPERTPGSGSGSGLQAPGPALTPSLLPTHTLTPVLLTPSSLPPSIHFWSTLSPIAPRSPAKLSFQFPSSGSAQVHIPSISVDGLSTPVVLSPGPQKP
In short: as §1

GABPA = target: T3, GABPA (Homo sapiens, UniProt Q06546 1-454)
T3 sequence: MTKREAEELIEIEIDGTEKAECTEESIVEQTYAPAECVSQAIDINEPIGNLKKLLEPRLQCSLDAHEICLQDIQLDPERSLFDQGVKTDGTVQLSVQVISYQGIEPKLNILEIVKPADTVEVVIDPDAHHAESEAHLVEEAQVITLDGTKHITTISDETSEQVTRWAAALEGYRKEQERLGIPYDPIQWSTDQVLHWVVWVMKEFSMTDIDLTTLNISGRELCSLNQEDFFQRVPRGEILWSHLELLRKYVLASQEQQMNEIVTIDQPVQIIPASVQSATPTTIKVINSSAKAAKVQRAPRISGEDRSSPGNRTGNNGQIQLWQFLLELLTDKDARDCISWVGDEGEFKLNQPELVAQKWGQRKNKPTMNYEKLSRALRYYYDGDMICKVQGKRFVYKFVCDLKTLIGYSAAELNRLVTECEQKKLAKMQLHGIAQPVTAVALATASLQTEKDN
In short: as §1

ERG = target: T4, ERG (Homo sapiens, UniProt P11308 1-479)
T4 sequence: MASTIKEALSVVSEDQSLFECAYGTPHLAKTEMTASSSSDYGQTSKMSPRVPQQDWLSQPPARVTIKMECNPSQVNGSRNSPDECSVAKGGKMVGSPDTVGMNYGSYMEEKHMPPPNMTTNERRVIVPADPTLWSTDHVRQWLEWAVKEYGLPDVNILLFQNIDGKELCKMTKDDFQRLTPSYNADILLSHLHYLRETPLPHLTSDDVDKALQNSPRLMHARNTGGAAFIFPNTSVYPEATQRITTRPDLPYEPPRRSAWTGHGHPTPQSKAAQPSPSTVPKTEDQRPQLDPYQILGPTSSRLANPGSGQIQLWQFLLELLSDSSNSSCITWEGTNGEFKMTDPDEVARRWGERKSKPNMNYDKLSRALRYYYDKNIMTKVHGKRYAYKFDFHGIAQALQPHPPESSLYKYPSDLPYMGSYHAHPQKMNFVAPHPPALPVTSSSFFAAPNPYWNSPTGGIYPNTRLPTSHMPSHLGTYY
In short: as §1

ELF1 = ELF1 (Homo sapiens, UniProt P32519 1-619)
Chain of ELF1 (P32519 whole entry): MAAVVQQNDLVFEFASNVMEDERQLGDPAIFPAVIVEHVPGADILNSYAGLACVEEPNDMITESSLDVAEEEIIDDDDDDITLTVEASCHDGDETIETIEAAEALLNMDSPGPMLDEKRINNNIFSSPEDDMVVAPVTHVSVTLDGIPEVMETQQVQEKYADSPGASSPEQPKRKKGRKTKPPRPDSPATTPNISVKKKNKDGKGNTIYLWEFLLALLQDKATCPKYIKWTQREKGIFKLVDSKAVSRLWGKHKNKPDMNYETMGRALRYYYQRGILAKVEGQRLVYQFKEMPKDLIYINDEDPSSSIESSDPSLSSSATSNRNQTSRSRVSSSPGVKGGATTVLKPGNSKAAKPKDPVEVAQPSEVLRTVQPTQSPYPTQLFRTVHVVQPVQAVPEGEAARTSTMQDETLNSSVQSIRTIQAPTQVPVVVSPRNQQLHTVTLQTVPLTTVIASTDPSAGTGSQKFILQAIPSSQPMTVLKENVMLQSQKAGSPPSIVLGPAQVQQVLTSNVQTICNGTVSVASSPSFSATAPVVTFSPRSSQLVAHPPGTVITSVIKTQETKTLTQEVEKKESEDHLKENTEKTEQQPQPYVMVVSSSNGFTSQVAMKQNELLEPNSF
In short: as §1

EHF = target: T5, EHF (Homo sapiens, UniProt Q9NZC4 1-300)
T5 sequence: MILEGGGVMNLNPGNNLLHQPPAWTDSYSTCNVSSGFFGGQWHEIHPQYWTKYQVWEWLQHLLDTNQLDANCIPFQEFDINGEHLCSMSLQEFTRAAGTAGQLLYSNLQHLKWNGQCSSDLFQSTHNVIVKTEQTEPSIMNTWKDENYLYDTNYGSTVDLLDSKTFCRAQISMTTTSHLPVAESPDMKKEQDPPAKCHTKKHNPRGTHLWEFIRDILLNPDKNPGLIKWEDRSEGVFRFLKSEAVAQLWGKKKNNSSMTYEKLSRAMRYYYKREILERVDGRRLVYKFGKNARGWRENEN
In short: as §1

SPI1 = SPI1 (Homo sapiens, UniProt P17947 1-270)
In short: as §1

SPIB = SPIB (Homo sapiens, UniProt Q01892 1-262)
Chain of SPIB (Q01892 whole entry): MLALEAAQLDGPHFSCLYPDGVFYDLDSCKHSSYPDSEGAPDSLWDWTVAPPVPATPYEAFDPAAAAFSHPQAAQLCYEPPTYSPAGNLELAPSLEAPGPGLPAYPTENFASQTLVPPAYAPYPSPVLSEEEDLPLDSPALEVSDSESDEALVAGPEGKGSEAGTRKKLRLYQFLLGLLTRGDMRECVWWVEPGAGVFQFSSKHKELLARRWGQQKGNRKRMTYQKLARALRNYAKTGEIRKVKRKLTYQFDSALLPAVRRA
In short: as §1

ELK3 = target: T6, ELK3 (Homo sapiens, UniProt P41970 1-407)
T6 sequence: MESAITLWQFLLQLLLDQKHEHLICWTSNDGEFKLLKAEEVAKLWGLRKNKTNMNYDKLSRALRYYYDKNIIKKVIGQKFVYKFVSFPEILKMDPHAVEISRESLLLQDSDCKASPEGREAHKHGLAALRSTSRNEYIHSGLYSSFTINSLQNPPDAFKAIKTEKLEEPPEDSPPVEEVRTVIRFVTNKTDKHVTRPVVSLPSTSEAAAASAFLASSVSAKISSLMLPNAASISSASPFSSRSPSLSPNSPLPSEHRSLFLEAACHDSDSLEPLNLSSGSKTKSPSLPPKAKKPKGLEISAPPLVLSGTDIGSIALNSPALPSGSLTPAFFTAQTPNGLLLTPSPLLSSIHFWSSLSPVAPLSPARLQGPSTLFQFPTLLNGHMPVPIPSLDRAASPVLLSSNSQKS
In short: as §1

Sequence | binding signal (FLI1) | binding signal (ELK1) | binding signal (GABPA) | binding signal (ERG) | binding signal (ELF1) | binding signal (EHF) | binding signal (SPI1) | binding signal (SPIB) | binding signal (ELK3)
TTGTGG | 1.52 fold enrichment (6-mer frequency, TF over GST control) | 1.36 fold enrichment (6-mer frequency, TF over GST control) | 1.41 fold enrichment (6-mer frequency, TF over GST control) | 1.26 fold enrichment (6-mer frequency, TF over GST control) | 1.34 fold enrichment (6-mer frequency, TF over GST control) | 1.3 fold enrichment (6-mer frequency, TF over GST control) | 1.46 fold enrichment (6-mer frequency, TF over GST control) | 1.29 fold enrichment (6-mer frequency, TF over GST control) | 1.43 fold enrichment (6-mer frequency, TF over GST control)
TTACAA | 1.15 fold enrichment (6-mer frequency, TF over GST control) | 1.17 fold enrichment (6-mer frequency, TF over GST control) | 1.16 fold enrichment (6-mer frequency, TF over GST control) | 1.16 fold enrichment (6-mer frequency, TF over GST control) | 1.15 fold enrichment (6-mer frequency, TF over GST control) | 1.17 fold enrichment (6-mer frequency, TF over GST control) | 1.15 fold enrichment (6-mer frequency, TF over GST control) | 1.07 fold enrichment (6-mer frequency, TF over GST control) | 1.13 fold enrichment (6-mer frequency, TF over GST control)
ATATCG | 1.09 fold enrichment (6-mer frequency, TF over GST control) | 1.16 fold enrichment (6-mer frequency, TF over GST control) | 1.14 fold enrichment (6-mer frequency, TF over GST control) | 1.08 fold enrichment (6-mer frequency, TF over GST control) | 1.16 fold enrichment (6-mer frequency, TF over GST control) | 1.13 fold enrichment (6-mer frequency, TF over GST control) | 1.23 fold enrichment (6-mer frequency, TF over GST control) | 1.17 fold enrichment (6-mer frequency, TF over GST control) | 1.19 fold enrichment (6-mer frequency, TF over GST control)
CACGAT | 1.4 fold enrichment (6-mer frequency, TF over GST control) | 1.26 fold enrichment (6-mer frequency, TF over GST control) | 1.33 fold enrichment (6-mer frequency, TF over GST control) | 1.24 fold enrichment (6-mer frequency, TF over GST control) | 1.27 fold enrichment (6-mer frequency, TF over GST control) | 1.32 fold enrichment (6-mer frequency, TF over GST control) | 1.27 fold enrichment (6-mer frequency, TF over GST control) | 1.32 fold enrichment (6-mer frequency, TF over GST control) | 1.25 fold enrichment (6-mer frequency, TF over GST control)
TTGAAT | 1.11 fold enrichment (6-mer frequency, TF over GST control) | 1.08 fold enrichment (6-mer frequency, TF over GST control) | 1.15 fold enrichment (6-mer frequency, TF over GST control) | 1.1 fold enrichment (6-mer frequency, TF over GST control) | 1.12 fold enrichment (6-mer frequency, TF over GST control) | 1.11 fold enrichment (6-mer frequency, TF over GST control) | 1.12 fold enrichment (6-mer frequency, TF over GST control) | 1.03 fold enrichment (6-mer frequency, TF over GST control) | 1.04 fold enrichment (6-mer frequency, TF over GST control)
TACTCA | 1.14 fold enrichment (6-mer frequency, TF over GST control) | 1.24 fold enrichment (6-mer frequency, TF over GST control) | 1.2 fold enrichment (6-mer frequency, TF over GST control) | 1.19 fold enrichment (6-mer frequency, TF over GST control) | 1.19 fold enrichment (6-mer frequency, TF over GST control) | 1.3 fold enrichment (6-mer frequency, TF over GST control) | 1.14 fold enrichment (6-mer frequency, TF over GST control) | 1.36 fold enrichment (6-mer frequency, TF over GST control) | 1.2 fold enrichment (6-mer frequency, TF over GST control)
TCACGC | 1.35 fold enrichment (6-mer frequency, TF over GST control) | 1.18 fold enrichment (6-mer frequency, TF over GST control) | 1.22 fold enrichment (6-mer frequency, TF over GST control) | 1.18 fold enrichment (6-mer frequency, TF over GST control) | 1.2 fold enrichment (6-mer frequency, TF over GST control) | 1.24 fold enrichment (6-mer frequency, TF over GST control) | 1.17 fold enrichment (6-mer frequency, TF over GST control) | 1.17 fold enrichment (6-mer frequency, TF over GST control) | 1.28 fold enrichment (6-mer frequency, TF over GST control)

Reference: paper PMC7862700, “An all-to-all approach to the identification of sequence-specific readers for epigenetic DNA modifications on cytosine”
